Consider seven compounds from PubChem BioAssay (NCI).

Some test systems named below: SR leukemia; RPMI-8226 leukemia; OVCAR-8 ovarian; OVCAR-5 ovarian; OVCAR-4 ovarian; SK-OV-3 ovarian; IGROV1 ovarian; OVCAR-3 ovarian; HS 578T breast; NCI/ADR-RES ovarian; T-47D breast; BT-549 breast; MDA-MB-435 melanoma; SW-620 colon; MCF7 breast; HCT-116 colon; HCC-2998 colon; KM12 colon.
Assay in all cases: NCI-60 one-dose screen, 48 h (100 = growth as untreated, 0 = no growth, -100 = all killed)
What all share (conditions): 10 µM unless noted

The structures appear in SMILES notation. About 83,000 compounds went through this panel and 20% of them were active in at least one assay; those are over-represented in the sample as a whole.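 Assay: single dose, 48 h. Readout: percent growth (0 = no net growth; negative = cell death). Active: <10.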 A number with no mark means an inactive call. Active and inactive are the calls of the source.

With `Cc1ccc(/C=C2\COc3ccc(O)c(O)c3C2=O)cc1`, the growth in the assay on SR leukemia was 18%; in the assay on RPMI-8226 leukemia it was -12.6% (active); in the assay with OVCAR-8 ovarian, 4.95% (active); in the assay with OVCAR-5 ovarian, -22.1% (active); in the assay with OVCAR-4 ovarian it was 15.7%; in the assay with SK-OV-3 ovarian, 50%. Further, the growth in the assay on IGROV1 ovarian is -37.4% (active); in the assay with OVCAR-3 ovarian, -21.3% (active); in the assay on HS 578T breast it was 20.5%; with NCI/ADR-RES ovarian, 3.13% (active); with T-47D breast, -7.19% (active); with BT-549 breast it was -13.1% (active). The growth with MDA-MB-435 melanoma was -24.4% (active); in the assay with SW-620 colon, -32.4% (active); with MCF7 breast, 15.1%; with HCT-116 colon, -22.9% (active); in the assay with HCC-2998 colon it was 9.54% (active); with KM12 colon it was -19.9% (active).
In the case of `CCC(=C(c1ccc(OCCCN(C)C)cc1)c1ccc(OCCCN(C)C)cc1)c1ccc(Cl)cc1`, the growth is -48.2% (active) with SR leukemia; -55.4% (active) in the assay on RPMI-8226 leukemia; -76.3% (active) in the assay on OVCAR-8 ovarian; -89.3% (active) with OVCAR-5 ovarian; -85.8% (active) with OVCAR-4 ovarian; -88.2% (active) with SK-OV-3 ovarian. Besides, the growth is -84.9% (active) in the assay with IGROV1 ovarian; -84.6% (active) in the assay with OVCAR-3 ovarian; -77.4% (active) with HS 578T breast; -84.9% (active) in the assay on NCI/ADR-RES ovarian; -66.8% (active) in the assay on T-47D breast; -92.6% (active) with BT-549 breast. In addition, the growth in the assay on MDA-MB-435 melanoma is -95.5% (active); in the assay on SW-620 colon, -73.7% (active); with MCF7 breast, -79.2% (active); with HCT-116 colon, -94% (active); in the assay on HCC-2998 colon, -80.8% (active); with KM12 colon, -78.7% (active).
With `FC(F)(F)Sc1ccc(/C=C/c2cc(/C=C/c3ccc(SC(F)(F)F)cc3)n(-c3ccccc3)n2)cc1`, the growth in the assay on SR leukemia is 91.4%; with RPMI-8226 leukemia, 93.9%; with OVCAR-8 ovarian it was 95.1%; in the assay with OVCAR-5 ovarian, 110%; in the assay on OVCAR-4 ovarian it was 92.3%; in the assay with SK-OV-3 ovarian, 88.1%. Also, the growth is 99.9% with IGROV1 ovarian; 95.5% in the assay on OVCAR-3 ovarian; 98.8% with HS 578T breast; 98.5% in the assay with NCI/ADR-RES ovarian; 84.3% in the assay on T-47D breast; 103% with BT-549 breast. Also, the growth in the assay on MDA-MB-435 melanoma was 91.7%; with SW-620 colon, 94.9%; in the assay with MCF7 breast, 89%; with HCT-116 colon, 94.3%; in the assay with HCC-2998 colon it was 101%; in the assay with KM12 colon it was 95.2%.
As to `Cc1nc2sc(C(=O)Nc3cccc(Cl)c3C)c(N)c2cc1C(O)c1ccccc1` (stereo unspecified), the growth is 7.23% (active) in the assay with SR leukemia; 8.08% (active) with RPMI-8226 leukemia; 11.8% in the assay with OVCAR-8 ovarian; 37.5% in the assay with OVCAR-5 ovarian; 55.6% in the assay with OVCAR-4 ovarian; 32.9% in the assay with SK-OV-3 ovarian. Further, the growth was 21.8% with IGROV1 ovarian; 4.1% (active) in the assay on OVCAR-3 ovarian; 23.4% with HS 578T breast; 3.99% (active) in the assay on NCI/ADR-RES ovarian; 44.5% in the assay with T-47D breast; 40.9% with BT-549 breast. The growth with MDA-MB-435 melanoma was 4.87% (active); in the assay with SW-620 colon, 24.1%; in the assay on MCF7 breast it was 16.2%; with HCT-116 colon it was 8.63% (active); in the assay on HCC-2998 colon, 13.4%; in the assay with KM12 colon, 10.5%.
On to `COc1cc(NS(=O)(=O)C(C)C)cc(-c2cc(-c3ccc(N4CCNCC4)cc3)cnc2N)c1`, for which the growth in the assay with SR leukemia is 54.1%; in the assay on RPMI-8226 leukemia, 80%; with OVCAR-8 ovarian, 96.6%; in the assay on OVCAR-5 ovarian, 73.2%; in the assay with OVCAR-4 ovarian it was 95.9%; with SK-OV-3 ovarian, 96.9%. For the same compound, the growth is 36.9% in the assay on IGROV1 ovarian; 90.8% in the assay on OVCAR-3 ovarian; 65.4% with HS 578T breast; 111% with NCI/ADR-RES ovarian; 81.9% in the assay on T-47D breast; 78.4% in the assay with BT-549 breast. Besides, the growth is 92.5% with MDA-MB-435 melanoma; 82% in the assay on SW-620 colon; 81.2% with MCF7 breast; 14.2% in the assay with HCT-116 colon; 80.5% in the assay on HCC-2998 colon; 48.3% in the assay on KM12 colon.
Turning to `CN1C(=O)N(C)C2(c3ccccc3)N(CC(=O)Nc3ccccc3O)C(=O)NC12c1ccccc1` (stereo unspecified), the growth in the assay on SR leukemia was 112%; with RPMI-8226 leukemia, 106%; with OVCAR-8 ovarian it was 102%; in the assay on OVCAR-5 ovarian, 104%; in the assay with OVCAR-4 ovarian, 99.3%; in the assay with SK-OV-3 ovarian, 100%. For the same compound, the growth was 101% with IGROV1 ovarian; 103% in the assay with OVCAR-3 ovarian; 105% in the assay on HS 578T breast; 99.8% in the assay on NCI/ADR-RES ovarian; 98.5% with T-47D breast; 104% in the assay on BT-549 breast. Also, the growth in the assay on MDA-MB-435 melanoma was 106%; in the assay on SW-620 colon, 97.4%; in the assay on MCF7 breast, 101%; with HCT-116 colon it was 98.3%; in the assay with HCC-2998 colon it was 118%; with KM12 colon, 105%.
Regarding `COc1ccc(-c2nnc3n(C)c(=O)c4ccccc4n23)cc1O`, the growth in the assay with SR leukemia is 21.4%; with RPMI-8226 leukemia, 15.9%; in the assay with OVCAR-8 ovarian, 25.2%; with OVCAR-5 ovarian it was 66%; with OVCAR-4 ovarian, 53.6%; with SK-OV-3 ovarian it was 14.9%. Besides, the growth was 55.7% in the assay with IGROV1 ovarian; 0.325% (active) in the assay on OVCAR-3 ovarian; 29.5% in the assay with HS 578T breast; 15.5% in the assay on NCI/ADR-RES ovarian; 30.2% in the assay on T-47D breast; 41.4% in the assay on BT-549 breast. For the same compound, the growth in the assay with MDA-MB-435 melanoma is -40.8% (active); with SW-620 colon, 23.9%; in the assay on MCF7 breast, 18.2%; in the assay with HCT-116 colon, 13.1%; in the assay on HCC-2998 colon, 33.7%; in the assay with KM12 colon, 24.2%.
